Inconclusive results are not listed. Active and inactive are the calls of the source. Unless noted, calls come from the whole dose curve; as a rule, active = well fitted curve in either direction with a large enough effect (not every such curve was filed as active); inconclusive = small, poorly fitted or top-dose-only effect, or another doubt; inactive = flat fitted curve, though single readings scatter.
Key:
[1] = molecular target: Lysosomal acid glucosylceramidase (Homo sapiens) (UniProt P04062); experiment: Glucocerebrosidase-p2 (AID 348; in the data active = potency below about 10 µM; note: potency is the fitted concentration of half-maximal effect); conditions: purified GBA, blue fluorogenic substrate, 40 min
How it was run: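 Normal human glucocerebrosidase (0.2 nM) with blue fluorogenic substrate (80 uM final) in citrate/phosphate pH 5.9 with 10mM sodium taurocholate, 0.01% tween-20; 40 min RT, NaOH/glycine stop; fluorescence Ex 365/Em 440; AC50 from a titration from 0.6 nM upwards.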

[2] = AP1 Signaling Pathway (AID 357); conditions: ME-180 AP-1-bla reporter, EGF-induced, beta-lactamase ratio, 5 h; at 7.69 µM (top of the series) unless noted; note: % is set by controls: 0 for no effect and ±100 for the full control effect
How it was run: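 Cells are seeded overnight, exposed to compound titrations and an EC50 level of EGF for 5 hours at 37 °C, then loaded with CCF4 dye for 2.5 hours. Beta-lactamase activity under the AP-1 element is read as a blue/green ratio.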

[3] = molecular target: Cytochrome P450 1A2 (Homo sapiens) (UniProt P05177); experiment: p450-cyp1a2 (AID 410; calls by dose curve; note: potency is the fitted concentration of half-maximal effect;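 for activity change, negative = inhibition: -100% = full effect of reference inhibitor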); conditions: recombinant CYP1A2, luciferin-ME demethylation, luminescence; series mostly up to 57 µM
How it was run: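 Read-out is luminescence from luciferin produced by CYP1A2 demethylation of Luciferin-ME (100uM, at Km). Detection reagent stopped the 60 min NADPH-dependent reaction; signals were normalized to 57 uM furafylline.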

[4] = NFAT Signaling Pathway (AID 444); conditions: Jurkat NFAT-bla M1, carbachol, beta-lactamase ratio, 5 h; at 7.69 µM (top of the series) unless noted;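 note: carbachol stimulus at about its EC50 of 1 µM final; % is set by controls: 0 for no effect and ±100 for the full control effect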
How it was run: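 Read-out: CCF4 FRET ratio (460 nm/530 nm) after 1 h RT dye loading, used for %activity and AC50 from titration series. Cells: Jurkat NFAT-β-lactamase/M1 line, treated with compound plus 1 uM carbachol for 5 h, 37 °C.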

[5] = molecular target: Glucocorticoid receptor (Homo sapiens) (UniProt P04150); experiment: GR-GFP Redistribution (AID 450;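 active = compounds whose dose series gives a full or clear partial fitted curve of increased nuclear translocation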; note: potency is the fitted concentration of half-maximal effect); conditions: U2OS GR-GFP nuclear translocation, laser cytometry, 2 h
[6] = molecular target: Glucocorticoid receptor (Homo sapiens) (UniProt P04150); experiment: GR-EFC Redistribution (AID 451; calls by dose curve; note: potency is the fitted concentration of half-maximal effect); conditions: CHO-K1 GR-EFC translocation, beta-gal luminescence, 2 h
How it was run: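 Translocation of GR-ED fusion to nuclear EA restores b-gal, read by luminescence after 1 h room-temperature detection. Engineered CHO-K1 biosensor cells, 1,000/well, exposed 2 h at 37 C to titrations up to 46 uM final.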

[7] = molecular target: Mitogen-activated protein kinase 10 (Mus musculus) (UniProt Q61831); experiment: JNK3 AlphaScreen Assay (AID 530); conditions: JNK3 lysate, c-Jun phosphorylation; series mostly up to 57.1 µM;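 note: kinase came from lysate of stimulated human HepG2 cells; signal reports phosphorylation of biotinylated GST-cJun 1-79 at Ser73 with 10 µM ATP; % is set by controls: 0 for no effect and ±100 for the full control effect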
How it was run: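 Kinase buffer: 20 mM Tris-HCl pH 7.6, 10 mM MgCl2, 1 mM DTT, 0.1 mM Na3VO4, 0.01% Tween-20; ATP 10 uM. Substrate biotin-GST-cJun(1-79), enzyme from activated HepG2 lysates. Detection by Ser73 phospho-antibody AlphaScreen.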

[8] = molecular target: Cytochrome P450 2C9 (Homo sapiens) (UniProt P11712); experiment: qHTS Assay for Inhibitors and Substrates of Cytochrome P450 2C9 (AID 883; active = well fitted curve in the direction sought with a large enough effect; an effect the other way counts as inactive or inconclusive; note: % is set by controls: 0 for no effect and ±100 for the full control effect; nearly all actives have a fitted effect of over 60% in size); conditions: recombinant CYP2C9, luciferin-H luminescence, 60 min; series mostly up to 57.1 µM
How it was run: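 Inhibition of CYP2C9 is scored as loss of luminescence, with 57uM sulphaphenazole defining 100% inhibition. Substrate Luciferin-H is used at 100uM, equal to its KM; enzyme at 10nM in 25mM KPO4, 60 min at 37C with NADPH regeneration.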

[9] = molecular target: Cytochrome P450 3A4 (Homo sapiens) (UniProt P08684); experiment: qHTS Assay for Activators of Cytochrome P450 3A4 (AID 885; active = well fitted curve in the direction sought with a large enough effect; an effect the other way counts as inactive or inconclusive; note: nearly all actives have a fitted effect of over 65% in size; note: potency is the fitted concentration of half-maximal effect); conditions: recombinant CYP3A4, Luciferin-PPXE luminescence, 60 min; series mostly up to 57.1 µM
How it was run: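 Luminescent readout of luciferin formed from 25 uM Luciferin-PPXE (KM level) by 20 nM CYP3A4 in 200 mM KPO4, with 60 min NADPH-driven reaction at room temperature after 10 min compound exposure. Ketoconazole (57 uM) defined 100% inhibition.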

[10] = molecular target: Cytochrome P450 2C19 (Homo sapiens) (UniProt P33261); experiment: qHTS Assay for Inhibitors and Substrates of Cytochrome P450 2C19 (AID 899; active = well fitted curve in the direction sought with a large enough effect; an effect the other way counts as inactive or inconclusive; note: potency is the fitted concentration of half-maximal effect; nearly all actives have a fitted effect of over 60% in size); conditions: recombinant CYP2C19, luciferin-H EGE luminescence; series mostly up to 57.1 µM
How it was run: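 5nM enzyme + 10uM Luciferin-H EGE (=KM), 50mM KPO4; cpd pin-transferred, 10 min 37C; NADPH regen, 60 min 37C; stopped w/ luciferin detection reagent, 20 min; luminescence. Normalized to 57uM ketoconazole (AC100).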

[11] = qHTS Assay for Lipid Storage Modulators (AID 1519; calls by dose curve); conditions: Drosophila S3 cells, BODIPY lipid droplet/cell ratio, laser cytometry, cells loaded with oleic acid; for activity change, negative = inhibition: at 57.5 µM (top of the series)
How it was run: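 Cells seeded at 5,000 per well were treated with compounds over a concentration series and loaded with oleic acid (400 uM, as added). Lipid droplet fluorescence (488 nm excitation, 500-530 nm channel) was read by laser-scanning cytometry and normalized to 20 uM Triacsin C.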

[12] = Primary qHTS for small molecule stabilizers of the endoplasmic reticulum resident proteome: Secreted ER Calcium Modulated Protein (SERCaMP) assay (AID 1508630; active = well fitted curve in the direction sought with a large enough effect; an effect the other way counts as inactive or inconclusive; note: % is set by controls: 0 for no effect and ±100 for the full control effect); conditions: SH-SY5Y GLuc-SERCaMP (Gaussia luciferase released on ER calcium loss) secretion, thapsigargin, luminescence; series mostly up to 38.4 µM
How it was run: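 The SH-SY5Y reporter protocol was run at 3 concentrations up to 38.3 uM (primary) or 11 concentrations (follow-up): 16 h compound, 100 nM thapsigargin for 4 h, then extracellular luciferase luminescence.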

[13] = Stat Signaling Pathway (AID 446); conditions: ME-180 SIE beta-lactamase reporter, IL-6 stimulated, 5 h; at 7.69 µM (top of the series) unless noted
How it was run: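 FRET read-out (405 nm excitation, 460/530 nm emission) of a beta-lactamase reporter under a STAT-inducible element in ME-180 cervical carcinoma cells. Cells with compound receive 40 pM IL-6 for 5 h. Values are normalised to AC90 stimulation and AC90 JAK-inhibitor controls.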

[14] = molecular target: Cytochrome P450 3A4 (Homo sapiens) (UniProt P08684); experiment: qHTS Assay for Inhibitors and Substrates of Cytochrome P450 3A4 (AID 884; active = well fitted curve in the direction sought with a large enough effect; an effect the other way counts as inactive or inconclusive; note: nearly all actives have a fitted effect of over 50% in size; note: potency is the fitted concentration of half-maximal effect); conditions: recombinant CYP3A4, Luciferin-PPXE luminescence; series mostly up to 57.1 µM
How it was run: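 Luminescent readout of luciferin produced by CYP3A4 (20 nM) dealkylation of Luciferin-PPXE, 25 uM (its KM). NADPH-driven reaction ran 60 min at RT after 10 min compound preincubation; data scaled to 57 uM ketoconazole as 100% inhibition.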

[15] = molecular target: 3',5'-cyclic-AMP phosphodiesterase 4B (Homo sapiens) (UniProt Q07343); experiment: qHTS Assay for Inhibitors of PDE-IV (AID 607; active = well fitted activation curve with a large enough effect in the main read-out, with a control signal flat, not every such curve was filed as active; note: % of control where 0% means no effect); conditions: HEK293 ACTOne CNG channel cells, membrane potential fluorescence; series mostly up to 22.9 µM
How it was run: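 Cell-based read-out of cAMP via a modified cyclic nucleotide-gated channel and membrane potential dye (535/590 nm) in HEK293 cells expressing PDE4 endogenously. Compounds tested up to 22.9 uM final; 100 uM RO 20-1724 reference.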

[16] = qHTS Assay for Identification of Small Molecule Agonists for Hypoxia Response Element Signaling Pathway (AID 914; active = well fitted activation curve with a large enough effect in the signal ratio, with a control signal flat, not every such curve was filed as active; the % refers to the signal ratio; note: % of control where 0% means no effect); conditions: ME-180 HRE-bla reporter, beta-lactamase ratio, CoCl2, 17 h; activation: stronger effect = higher value
How it was run: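 ME-180 cells carrying an HRE-driven beta-lactamase reporter were treated with compounds in a titration series plus an EC50 level of CoCl2 for 17 h at 37 degrees Celsius; CCF4 readout as the 460nm/530nm ratio gave AC50 values.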

[17] = measured here: cell count channel max response
[18] = measured here: lipid channel max response

Sequence of Cytochrome P450 2C19 (Homo sapiens) (P33261 whole entry, looked up): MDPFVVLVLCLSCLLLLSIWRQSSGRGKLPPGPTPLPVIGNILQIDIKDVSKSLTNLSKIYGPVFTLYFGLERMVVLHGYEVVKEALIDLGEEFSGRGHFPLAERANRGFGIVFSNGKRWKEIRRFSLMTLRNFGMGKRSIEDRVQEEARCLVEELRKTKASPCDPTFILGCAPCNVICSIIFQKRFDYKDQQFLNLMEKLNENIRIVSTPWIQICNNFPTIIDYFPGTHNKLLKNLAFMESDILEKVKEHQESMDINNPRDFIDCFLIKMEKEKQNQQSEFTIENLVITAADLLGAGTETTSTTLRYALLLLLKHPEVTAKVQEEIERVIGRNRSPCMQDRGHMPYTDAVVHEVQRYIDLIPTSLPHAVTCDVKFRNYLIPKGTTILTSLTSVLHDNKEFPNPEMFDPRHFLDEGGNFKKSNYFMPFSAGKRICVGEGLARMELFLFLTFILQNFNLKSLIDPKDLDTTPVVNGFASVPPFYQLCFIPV
Sequence of Glucocorticoid receptor (Homo sapiens) (P04150 whole entry, looked up, the tested form may be a part): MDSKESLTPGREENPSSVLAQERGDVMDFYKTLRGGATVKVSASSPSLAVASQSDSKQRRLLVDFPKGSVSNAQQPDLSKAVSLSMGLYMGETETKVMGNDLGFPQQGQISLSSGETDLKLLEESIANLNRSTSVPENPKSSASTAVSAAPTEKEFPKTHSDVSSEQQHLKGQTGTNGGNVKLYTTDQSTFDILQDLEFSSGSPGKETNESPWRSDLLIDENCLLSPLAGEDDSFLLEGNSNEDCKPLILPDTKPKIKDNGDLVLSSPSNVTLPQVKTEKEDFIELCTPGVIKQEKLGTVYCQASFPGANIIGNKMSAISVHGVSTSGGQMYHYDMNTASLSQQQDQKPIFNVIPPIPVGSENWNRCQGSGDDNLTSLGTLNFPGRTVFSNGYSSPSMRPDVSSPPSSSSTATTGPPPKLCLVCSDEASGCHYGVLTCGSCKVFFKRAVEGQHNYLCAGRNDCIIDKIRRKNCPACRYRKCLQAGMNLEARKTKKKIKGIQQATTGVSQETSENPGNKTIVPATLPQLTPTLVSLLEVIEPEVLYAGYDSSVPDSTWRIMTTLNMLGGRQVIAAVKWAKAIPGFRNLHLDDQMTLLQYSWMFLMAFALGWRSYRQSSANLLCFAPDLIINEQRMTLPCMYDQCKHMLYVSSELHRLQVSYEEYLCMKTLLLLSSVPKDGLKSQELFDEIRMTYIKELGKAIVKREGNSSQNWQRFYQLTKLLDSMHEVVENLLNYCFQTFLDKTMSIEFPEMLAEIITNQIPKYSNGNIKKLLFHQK
Sequence of Cytochrome P450 1A2 (Homo sapiens) (P05177 whole entry, looked up): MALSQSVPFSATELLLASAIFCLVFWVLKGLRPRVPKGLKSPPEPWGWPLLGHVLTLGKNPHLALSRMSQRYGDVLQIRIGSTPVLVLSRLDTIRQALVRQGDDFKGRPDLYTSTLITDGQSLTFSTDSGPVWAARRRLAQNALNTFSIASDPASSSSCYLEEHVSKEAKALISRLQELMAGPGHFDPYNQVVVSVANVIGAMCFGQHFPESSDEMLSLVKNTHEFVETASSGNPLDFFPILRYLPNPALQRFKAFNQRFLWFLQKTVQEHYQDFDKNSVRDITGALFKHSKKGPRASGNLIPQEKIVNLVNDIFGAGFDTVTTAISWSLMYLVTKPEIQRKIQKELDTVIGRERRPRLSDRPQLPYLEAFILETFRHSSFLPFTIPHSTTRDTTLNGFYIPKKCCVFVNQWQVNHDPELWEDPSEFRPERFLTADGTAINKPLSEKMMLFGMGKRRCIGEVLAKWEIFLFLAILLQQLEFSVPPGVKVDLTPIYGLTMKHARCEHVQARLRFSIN
Sequence of Cytochrome P450 3A4 (Homo sapiens) (P08684 whole entry, looked up): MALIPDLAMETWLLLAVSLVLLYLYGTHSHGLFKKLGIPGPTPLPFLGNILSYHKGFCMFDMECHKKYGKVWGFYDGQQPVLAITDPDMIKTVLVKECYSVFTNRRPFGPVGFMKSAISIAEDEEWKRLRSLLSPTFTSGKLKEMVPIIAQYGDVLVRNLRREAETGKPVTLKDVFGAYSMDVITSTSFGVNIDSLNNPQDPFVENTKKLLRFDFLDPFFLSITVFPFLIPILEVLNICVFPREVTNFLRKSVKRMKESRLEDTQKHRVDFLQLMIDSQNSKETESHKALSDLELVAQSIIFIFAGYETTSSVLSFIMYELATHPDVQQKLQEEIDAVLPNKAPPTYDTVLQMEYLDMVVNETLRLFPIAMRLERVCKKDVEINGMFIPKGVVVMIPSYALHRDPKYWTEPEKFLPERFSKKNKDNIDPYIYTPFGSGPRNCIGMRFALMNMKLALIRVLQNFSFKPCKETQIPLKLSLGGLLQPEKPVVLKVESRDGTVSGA
Sequence of Lysosomal acid glucosylceramidase (Homo sapiens) (P04062 whole entry, looked up): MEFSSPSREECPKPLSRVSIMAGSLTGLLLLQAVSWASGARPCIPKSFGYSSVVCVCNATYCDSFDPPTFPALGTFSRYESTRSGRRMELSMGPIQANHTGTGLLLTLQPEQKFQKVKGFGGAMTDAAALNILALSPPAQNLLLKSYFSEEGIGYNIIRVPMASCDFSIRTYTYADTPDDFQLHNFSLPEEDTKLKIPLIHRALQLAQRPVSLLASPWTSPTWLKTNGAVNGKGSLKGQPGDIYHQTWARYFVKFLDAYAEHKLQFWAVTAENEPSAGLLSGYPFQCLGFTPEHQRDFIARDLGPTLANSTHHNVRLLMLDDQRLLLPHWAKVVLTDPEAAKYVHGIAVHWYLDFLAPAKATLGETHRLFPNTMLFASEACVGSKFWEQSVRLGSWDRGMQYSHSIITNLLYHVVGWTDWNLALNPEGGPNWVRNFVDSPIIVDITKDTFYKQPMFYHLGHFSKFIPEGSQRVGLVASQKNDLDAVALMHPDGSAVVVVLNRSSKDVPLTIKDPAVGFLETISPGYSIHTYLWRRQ
Sequence of 3',5'-cyclic-AMP phosphodiesterase 4B (Homo sapiens) (Q07343 whole entry, looked up): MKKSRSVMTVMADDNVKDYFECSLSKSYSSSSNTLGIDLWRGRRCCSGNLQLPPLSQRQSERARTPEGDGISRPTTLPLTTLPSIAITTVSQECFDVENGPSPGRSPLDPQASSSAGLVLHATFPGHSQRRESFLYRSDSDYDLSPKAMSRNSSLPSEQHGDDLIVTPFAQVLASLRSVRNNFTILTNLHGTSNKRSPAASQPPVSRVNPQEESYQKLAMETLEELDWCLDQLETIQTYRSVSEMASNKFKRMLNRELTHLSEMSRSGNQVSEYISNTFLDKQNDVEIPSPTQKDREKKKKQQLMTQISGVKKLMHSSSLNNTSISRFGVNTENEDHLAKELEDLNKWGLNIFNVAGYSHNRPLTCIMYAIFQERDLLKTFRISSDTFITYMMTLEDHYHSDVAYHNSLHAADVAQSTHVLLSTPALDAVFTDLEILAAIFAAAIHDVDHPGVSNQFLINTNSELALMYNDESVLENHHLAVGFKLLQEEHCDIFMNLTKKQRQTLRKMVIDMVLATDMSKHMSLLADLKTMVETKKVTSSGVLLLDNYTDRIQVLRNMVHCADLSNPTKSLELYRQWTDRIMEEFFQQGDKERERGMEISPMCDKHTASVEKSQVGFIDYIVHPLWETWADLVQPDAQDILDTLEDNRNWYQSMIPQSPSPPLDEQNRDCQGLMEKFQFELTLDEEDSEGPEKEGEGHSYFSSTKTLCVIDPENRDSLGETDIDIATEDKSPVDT
Sequence of Cytochrome P450 2C9 (Homo sapiens) (P11712 whole entry, looked up): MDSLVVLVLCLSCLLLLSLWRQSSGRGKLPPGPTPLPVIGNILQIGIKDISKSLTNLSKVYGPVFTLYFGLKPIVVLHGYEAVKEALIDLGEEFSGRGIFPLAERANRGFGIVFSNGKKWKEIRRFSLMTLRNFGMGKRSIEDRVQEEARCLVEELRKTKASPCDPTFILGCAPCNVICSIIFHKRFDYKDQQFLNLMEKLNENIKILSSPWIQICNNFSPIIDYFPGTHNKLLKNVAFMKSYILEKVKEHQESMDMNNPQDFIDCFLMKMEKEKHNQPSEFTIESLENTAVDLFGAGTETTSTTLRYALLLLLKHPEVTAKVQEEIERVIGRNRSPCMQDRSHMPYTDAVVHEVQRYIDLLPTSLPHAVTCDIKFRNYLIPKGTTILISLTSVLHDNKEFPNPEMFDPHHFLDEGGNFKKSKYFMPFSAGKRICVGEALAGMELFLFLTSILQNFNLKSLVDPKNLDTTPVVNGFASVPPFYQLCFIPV

Cc1nc2cnc(N(C)C)nc2n(Cc2ccc(F)cc2)c1=O
active: Potency [3] 2 µM | Potency [10] 1.58 µM
inactive: Potency [1] > 11.4 µM | activity change, negative = inhibition [2] 3.79% | activity change, negative = inhibition [4] 1.01% | Potency [5] > 9.22 µM | Potency [6] > 46 µM | outcome [7] | Potency [8] | Potency [9] | activity change, negative = inhibition [11] 5.88% | Potency [12]
15%: max response [11, 17]
21.5%: max response [11, 18]

O=C(c1ccncc1)N1CCC2(CC1)CN(C(c1ccccc1)c1ccccc1)C2
inactive: Potency [1] > 11.4 µM | activity change, negative = inhibition [2] 4.62% | activity change, negative = inhibition [4] 16.7% | activity, negative = inhibition [13] -10.1% | outcome [7] | Potency [14] | activity change, negative = inhibition [11] 4.23% | Potency [12]
3.6%: max response [11, 18]
active: Potency [3] 15.8 µM | Potency [9] 3.98 µM
-4.87%: max response [11, 17]

O=S(=O)(c1ccccc1)N1CCC[C@@]2(CCN(c3ccccc3)C2)C1
-9.53%: max response [11, 18]
active: Potency [3] 3.98 µM | Potency [14] 5.01 µM | Potency [10] 0.316 µM
inactive: Potency [1] > 11.4 µM | activity change, negative = inhibition [2] -10.1% | activity change, negative = inhibition [4] -13.8% | activity, negative = inhibition [13] -4.22% | Potency [6] > 46 µM | Potency [9] | activity change, negative = inhibition [11] -16% | Potency [12]
5.79%: max response [11, 17]

Cn1cccc1C(=O)N1CCC[C@@]2(CCN(c3ccccc3)C2)C1
17.2%: max response [11, 18]
active: Potency [3] 12.6 µM | Potency [10] 5.01 µM
15.8%: max response [11, 17]
inactive: Potency [1] > 11.4 µM | activity change, negative = inhibition [2] -3.25% | activity change, negative = inhibition [4] -15.1% | activity, negative = inhibition [13] -10.8% | Potency [6] > 46 µM | Potency [9] | activity change, negative = inhibition [11] -1.47% | Potency [12]

O=C(c1csnn1)N1CCC2(CC1)CCN(c1ccccc1)CC2
active: Potency [3] 15.8 µM
6.57%: max response [11, 18]
inactive: Potency [1] > 11.4 µM | activity change, negative = inhibition [2] -9.9% | activity change, negative = inhibition [4] 25.1% | activity, negative = inhibition [13] 1.19% | outcome [7] | Potency [15] | activation [16] -15.4% | activity change, negative = inhibition [11] 4.25% | Potency [12]
1.9%: max response [11, 17]

CC(C)NC(=O)N1CCC2(CC1)CCN(C(=O)c1cccc(F)c1)CC2
-10.3%: max response [11, 17]
active: Potency [9] 20 µM
inactive: Potency [1] > 11.4 µM | activity change, negative = inhibition [2] 10.6% | Potency [3] | activity change, negative = inhibition [4] 6.56% | activity, negative = inhibition [13] 7.13% | outcome [7] | Potency [15] | Potency [14] | activity change, negative = inhibition [11] 1.61% | Potency [12]
-8.2%: max response [11, 18]

— PubChem BioAssay (NCATS)
